This is part of a sample that, as a whole, favours compounds with a hit. Of some 83,000 tested, about 20% had one in any assay.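 Single-dose data. Exposure time 48 hours. Values below 10 considered active.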 Values without a mark were called inactive. Activity calls are given as the source filed them.
Key:
Test in all cases: NCI-60 one-dose screen, 48 h (100 = growth as untreated, 0 = no growth, -100 = all killed)
Conditions in all cases: 10 µM unless noted
HT29 colon = tested on: HT29 colon
SNB-75 CNS = tested on: SNB-75 CNS
SNB-19 CNS = tested on: SNB-19 CNS
U251 CNS = tested on: U251 CNS
PC-3 prostate = tested on: PC-3 prostate
SK-MEL-5 melanoma = tested on: SK-MEL-5 melanoma
UACC-62 melanoma = tested on: UACC-62 melanoma
LOX IMVI melanoma = tested on: LOX IMVI melanoma
SK-MEL-28 melanoma = tested on: SK-MEL-28 melanoma
SK-MEL-2 melanoma = tested on: SK-MEL-2 melanoma

`COc1cc2nc(-c3ccc(C)cc3)cc(OCCCNCC3CCCO3)c2cc1OC` (stereo not given) gave a growth (HT29 colon) of 21.3%, a growth (SNB-75 CNS) of 80.7% and a growth (SNB-19 CNS) of 92.1%. The growth (U251 CNS) was 66.7%, the growth (PC-3 prostate) was 66.3% and the growth (SK-MEL-5 melanoma) was 77.7%. The growth (UACC-62 melanoma) was 96.6%, the growth (LOX IMVI melanoma) was -32.2% (active) and the growth (SK-MEL-28 melanoma) was 68.1%. It also gave a growth (SK-MEL-2 melanoma) of 112%.

`O=C(NNc1nc2cc(F)ccc2n2c(CN3CC4(COC4)C3)ccc12)c1cnccn1` gave a growth (HT29 colon) of 28.6%, a growth (SNB-75 CNS) of 63.1% and a growth (SNB-19 CNS) of 29.4%. For the same compound, the growth (U251 CNS) was 11.6%, the growth (PC-3 prostate) was 38.9% and the growth (SK-MEL-5 melanoma) was -20.3% (active). The growth (UACC-62 melanoma) was 5.57% (active), the growth (LOX IMVI melanoma) was 19.1% and the growth (SK-MEL-28 melanoma) was 20.6%. For the same compound, the growth (SK-MEL-2 melanoma) was 49.7%.

`Cc1cccc(/C=C/c2nn3c(-c4ccco4)nnc3s2)c1` showed a growth (HT29 colon) of 104%, a growth (SNB-75 CNS) of 100% and a growth (SNB-19 CNS) of 94.1%. For the same compound, the growth (U251 CNS) was 99.1%, the growth (PC-3 prostate) was 103% and the growth (SK-MEL-5 melanoma) was 92%. It also gave a growth (UACC-62 melanoma) of 94%, a growth (LOX IMVI melanoma) of 98.1% and a growth (SK-MEL-28 melanoma) of 97.3%. For the same compound, the growth (SK-MEL-2 melanoma) was 112%.

With `NS(=O)(=O)c1ccc(Nc2nc(SCC(=O)c3ccc(Cl)cc3)nc3ccccc23)cc1` the growth (HT29 colon) was 105%, the growth (SNB-75 CNS) was 75.3% and the growth (SNB-19 CNS) was 97.8%. It also gave a growth (U251 CNS) of 95.2%, a growth (PC-3 prostate) of 89.9% and a growth (SK-MEL-5 melanoma) of 95.3%. It also gave a growth (UACC-62 melanoma) of 79.4%, a growth (LOX IMVI melanoma) of 99.5% and a growth (SK-MEL-28 melanoma) of 100%. The growth (SK-MEL-2 melanoma) was 100%.

`CCOC(=O)c1csc(NC(=O)CSc2nc3sc4c(c3c(=O)n2-c2ccc(Cl)cc2)CCCC4)n1` was tested, and the growth (HT29 colon) was 122%, the growth (SNB-75 CNS) was 86.2% and the growth (SNB-19 CNS) was 96%. For the same compound, the growth (U251 CNS) was 98.4%, the growth (PC-3 prostate) was 92.4% and the growth (SK-MEL-5 melanoma) was 78%. For the same compound, the growth (UACC-62 melanoma) was 85%, the growth (LOX IMVI melanoma) was 56.5% and the growth (SK-MEL-28 melanoma) was 105%. For the same compound, the growth (SK-MEL-2 melanoma) was 105%.

In the case of `COc1cccc(COc2ccc(/C=C3/C(=O)Nc4cc(Cl)ccc43)cc2)c1`, the growth (HT29 colon) was 93.8%, the growth (SNB-75 CNS) was 84.2% and the growth (SNB-19 CNS) was 97.5%. It also gave a growth (U251 CNS) of 98.9%, a growth (PC-3 prostate) of 84.5% and a growth (SK-MEL-5 melanoma) of 93%. For the same compound, the growth (UACC-62 melanoma) was 86.7%, the growth (LOX IMVI melanoma) was 97.9% and the growth (SK-MEL-28 melanoma) was 102%. The growth (SK-MEL-2 melanoma) was 107%.

`Cc1nc(-c2cc3ccccc3oc2=O)ccc1C(=O)/C=C/c1ccc(Cl)c(Cl)c1` showed a growth (HT29 colon) of 114%, a growth (SNB-75 CNS) of 95.2% and a growth (SNB-19 CNS) of 98.5%. The growth (U251 CNS) was 99.4%, the growth (PC-3 prostate) was 101% and the growth (SK-MEL-5 melanoma) was 105%. The growth (UACC-62 melanoma) was 100%, the growth (LOX IMVI melanoma) was 86.9% and the growth (SK-MEL-28 melanoma) was 106%. The growth (SK-MEL-2 melanoma) was 134%.

Compound `CN(C)S(=O)(=O)c1oc(-c2ccccc2)nc1C#N` has a growth (HT29 colon) of 35.1%, a growth (SNB-75 CNS) of 96.1% and a growth (SNB-19 CNS) of 96.1%. The growth (U251 CNS) was 88.8%, the growth (PC-3 prostate) was 88.7% and the growth (SK-MEL-5 melanoma) was 93.1%. The growth (UACC-62 melanoma) was 97.9%, the growth (LOX IMVI melanoma) was -80.7% (active) and the growth (SK-MEL-28 melanoma) was 87.8%. It also gave a growth (SK-MEL-2 melanoma) of 110%.

With `Nc1cc(-c2c[nH]c3ccc(F)cc23)nc2cc(-c3c[nH]c4ccc(F)cc34)nn12` the growth (HT29 colon) was -60.9% (active), the growth (SNB-75 CNS) was 79% and the growth (SNB-19 CNS) was 106%. For the same compound, the growth (U251 CNS) was 3.43% (active), the growth (PC-3 prostate) was 78.8% and the growth (SK-MEL-5 melanoma) was 92.8%. The growth (UACC-62 melanoma) was 104%, the growth (LOX IMVI melanoma) was -18.8% (active) and the growth (SK-MEL-28 melanoma) was 109%. The growth (SK-MEL-2 melanoma) was 116%.

For `Cn1cc(-c2cc(N)n3nc(-c4cn(C)c5ccc(F)cc45)cc3n2)c2cc(F)ccc21`, the growth (HT29 colon) was -72.8% (active), the growth (SNB-75 CNS) was 109% and the growth (SNB-19 CNS) was 50.1%. The growth (U251 CNS) was -62.4% (active), the growth (PC-3 prostate) was 63.4% and the growth (SK-MEL-5 melanoma) was 104%. The growth (UACC-62 melanoma) was 62.5%, the growth (LOX IMVI melanoma) was -61.9% (active) and the growth (SK-MEL-28 melanoma) was 92.4%. It also gave a growth (SK-MEL-2 melanoma) of 110%.

`COC1CCN(Cc2ccc3c(NNC(=O)c4cnccn4)nc4cc(F)ccc4n23)C1` (stereo not given) gave a growth (HT29 colon) of 19.3%, a growth (SNB-75 CNS) of 65.8% and a growth (SNB-19 CNS) of 36.1%. For the same compound, the growth (U251 CNS) was 12.8%, the growth (PC-3 prostate) was 40.9% and the growth (SK-MEL-5 melanoma) was 15.9%. The growth (UACC-62 melanoma) was 20.7%, the growth (LOX IMVI melanoma) was 5.96% (active) and the growth (SK-MEL-28 melanoma) was 29.2%. It also gave a growth (SK-MEL-2 melanoma) of 74.7%.

In the case of `COc1ccc(-c2cc(C(=O)N=Nc3c(O)[nH]c4ccccc34)c3ccccc3n2)cc1OC`, the growth (HT29 colon) was 102%, the growth (SNB-75 CNS) was 92% and the growth (SNB-19 CNS) was 97.9%. The growth (U251 CNS) was 95.3%, the growth (PC-3 prostate) was 91.6% and the growth (SK-MEL-5 melanoma) was 97.3%. For the same compound, the growth (UACC-62 melanoma) was 91.5%, the growth (LOX IMVI melanoma) was 105% and the growth (SK-MEL-28 melanoma) was 98.1%. It also gave a growth (SK-MEL-2 melanoma) of 107%.

Reference: PubChem BioAssay (NCI)
